Only some compounds are listed: those with a hit (about 3.2% of all), similar ones and a draw of the others.
BRCA1 expr up: BRCA1 expression activation. 380,000 compounds, 1.1% hits. Potency, µM (top dose mostly 46.1 µM), for inactives: top-dose activation, hits mostly activators. MCF7-BRCA1-FFLuc reporter, luminescence, 48 h; response scale: scaled: vehicle 0%, 10 µM genistein 100%; also: potency is read from the fitted curve at half-maximal effect; nearly all actives have a fitted effect of over 80% in size
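Compounds are tested at multiple concentrations on MCF7 BRCA1-luciferase reporter cells seeded at 2000 per well; after 48 h, a single luminescence end-point is taken and curves fitted to the normalized data.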
IL2 activator: IL-2 activation | IL-2 activation reporter assay, cell-based qHTS; stimulated with anti-CD3/CD4/CD28 beads; in transgenic mouse T cells | activation, % (series mostly up to about 46 µM) | 360,000 compounds, 0.065% hits; in the data active = activation above about 50%; inconclusive = mostly about 30% to 49%; also: 0% is about no effect
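First, unstimulated transgenic mouse T cells were exposed to compound for 60 min. Next, anti-CD3/anti-CD4-coated beads with anti-CD28 were added. Finally, after 18 h at 37 degrees C, EGFP and DsRed were imaged.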
A549 tox-1: counter-screen for Nrf2 inhibitors: cytotoxicity in A549 cells; A549 ARE-Fluc cells, CellTiter-Fluor viability, 18-24 h; Potency, µM (top dose mostly 46 µM), inactives show at the top dose activity change, negative = cytotoxicity, hits mostly inhibitors; 390,000 compounds, 0.16% hits; also: potency is read from the fitted curve at half-maximal effect; % is scaled to controls: 0 for no effect and ±100 for the full control effect
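Cytotoxicity counterscreen: CellTiter-Fluor fluorescence was measured in A549 ARE_Fluc cells after 18-24 h of compound exposure in a concentration series. The subsequent BugLite luminescent read reports ARE-luciferase activity.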
p53 reactivation: re-activators of mutant p53; H1299 p53-A138V BP100-luciferase reporter, luminescence, 24 h; Potency, µM (top dose mostly 92.2 µM), without a hit: at the highest dose activity change, positive = activation, actives largely listed as activators; 320,000 compounds, 0.063% hits; also: potency is read from the fitted curve at half-maximal effect; % of control where 0% means no effect; nearly all actives have a fitted effect of over 45% in size
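H1299 (p53-null), stable ts p53-A138V + BP100-Luc; 1000 cells/well, Opti-MEM/10% FBS; cpd 4 pt, 1:5; 24 h, 37 deg C, 5% CO2; detection reagent 10 min RT; luminescence.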
Nrf2 ARE act: Nrf2 pathway activation. AREc32 ARE-luciferase reporter (MCF7-derived line), luminescence, 24 h. Potency, µM (titrated, usually from 46.1 µM), without a hit: at the highest dose activation, usual class: activators. 410,000 compounds, 0.31% hits. AID 624171; also: potency is read from the fitted curve at half-maximal effect; % of control where 0% means no effect; nearly all actives have a fitted effect of over 65% in size
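Luminescent ARE reporter assay in AREc32_Fluc cells: overnight plating at 37 deg C, 24 hr compound incubation, Steady-Glo added, 30 min RT before reading.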
Nrf2 block: blocks Nrf2 signaling; A549 ARE-Fluc reporter, luciferase luminescence, 18-24 h; Potency, µM (highest dose often 46 µM), without a hit: at the top dose activity change, negative = inhibition, most hits filed as inhibitors; 360,000 compounds, 2.1% hits; AID 504444; also: potency is read from the fitted curve at half-maximal effect; % is scaled to controls: 0 for no effect and ±100 for the full control effect; nearly all actives have a fitted effect of over 60% in size
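Reporter: ARE-Fluc in A549. Exposure: 18-24 h, 37 °C, 5% CO2, 5% FBS OPTI-MEM. Readouts: fluorescent cytotoxicity (CellTiter-Fluor), then luminescent Nrf2 signal after BugLite.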
FLuc counter 3: firefly luciferase inhibition, Nrf2 hit validation; shares compounds with Nrf2 block; purified firefly luciferase, luminescence inhibition; Potency, µM (highest dose often 57.5 µM), for the others: at the highest dose activity change, negative = inhibition, hits mostly inhibitors; 1,400 compounds, 4% hits; also: potency is read from the fitted curve at half-maximal effect; % is scaled to controls: 0 for no effect and ±100 for the full control effect; nearly all actives have a fitted effect of over 65% in size
Target sequence (P08659 whole entry, looked up): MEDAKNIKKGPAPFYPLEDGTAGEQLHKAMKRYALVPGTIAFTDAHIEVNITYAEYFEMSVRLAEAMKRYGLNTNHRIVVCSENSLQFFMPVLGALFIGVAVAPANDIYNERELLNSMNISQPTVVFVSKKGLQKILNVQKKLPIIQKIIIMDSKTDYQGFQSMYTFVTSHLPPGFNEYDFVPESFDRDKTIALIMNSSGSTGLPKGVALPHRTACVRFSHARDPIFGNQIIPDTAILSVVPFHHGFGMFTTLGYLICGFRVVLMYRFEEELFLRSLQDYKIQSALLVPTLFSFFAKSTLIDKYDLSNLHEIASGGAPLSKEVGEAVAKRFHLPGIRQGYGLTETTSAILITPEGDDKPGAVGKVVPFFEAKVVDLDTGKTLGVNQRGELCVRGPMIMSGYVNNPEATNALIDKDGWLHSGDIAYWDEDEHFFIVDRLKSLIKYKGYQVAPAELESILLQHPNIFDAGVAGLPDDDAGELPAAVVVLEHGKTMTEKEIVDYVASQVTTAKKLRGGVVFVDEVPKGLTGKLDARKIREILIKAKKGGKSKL
A549 tox-2: A549 cytotoxicity, Nrf2 inhibitor counterscreen. A549 ARE-Fluc cells, cytotoxicity counterscreen. shares compounds with Nrf2 block. Potency, µM (titrated, usually from 46.1 µM), inactives show top-dose activity change, negative = cytotoxicity, hits mostly inhibitors. 1,400 compounds, 2% hits. AID 720523;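 also: potency is read from the fitted curve at half-maximal effect; cells exposed to compounds for 18 to 24 hours; % is scaled to controls: 0 for no effect and ±100 for the full control effect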
Nrf2 ARE inh: reduces Nrf2 ARE reporter signal in A549 cells | shares compounds with Nrf2 block | Potency, µM (titrated, usually from 46.1 µM), inactives show at the top dose activity change, negative = inhibition, usual class: inhibitors | 1,400 compounds, 74% hits | A549 ARE-firefly luciferase reporter, luminescence; also: potency is read from the fitted curve at half-maximal effect; % is scaled to controls: 0 for no effect and ±100 for the full control effect; nearly all actives have a fitted effect of over 65% in size
Active calls of the source: *; u = inconclusive; x = no result shown; [ ] = dose if it differs, or a comment. Unless noted, calls follow the shape of the dose curve; as a rule, active = well fitted curve in the direction sought with a large enough effect; inconclusive = small, poorly fitted or top-dose-only effect, or another doubt; inactive = no such curve, though single readings can be large; an effect the other way counts as inactive or inconclusive.

SMILES	BRCA1 expr up	IL2 activator	A549 tox-1	p53 reactivation	Nrf2 ARE act	Nrf2 block	FLuc counter 3	A549 tox-2	Nrf2 ARE inh
Cc1c(C(=O)N2CCCCC2)oc2ccc(S(=O)(=O)N3CC(C)CC(C)C3)cc12 (centres undefined)	-60%	0	-12%	-2%	2%	9.2µM*	-1%	-14%	9.2µM*
Cc1cc(C)c2nc(NNC(=O)c3ccc(S(=O)(=O)N4CC(C)CC(C)C4)cc3)sc2c1 (centres undefined)	-72%	-3	-11%	u	4%	u	x	x	x
COc1ccc(C2SCC(=O)N2c2nc3ccccc3s2)cc1 (centres undefined)	u	0	-3%	22%	5%	16%	x	x	x
Clc1ccccc1CN(Cc1ccccc1)C(c1cccs1)c1nnnn1C1CCCC1 (centres undefined)	-44%	-2	-21%	x	-1%	-37%	x	x	x
Nc1cc(S(=O)(=O)Nc2ccccc2Cl)ccc1N1CCCCC1	15%	-1	-10%	19%	0%	7.3µM*	9.5µM*	-4%	15µM*
CN(CCCc1cnc[nH]1)C(=S)NCCCN(Cc1ccc(Cl)cc1)c1ccc(Br)cn1	-60%	x	-7%	x	x	-8%	x	x	x
COc1cc(OC)cc(C(=O)NNC(=O)c2ccccn2)c1	-77%	-2	u	u	u	8.2µM*	-10%	-25%	7.3µM*
CCNc1nc(C#N)nc(N2CCCCC2)n1	-44%	x	-10%	x	x	4.6µM*	-10%	-23%	7.3µM*
COc1ccc(CC(=O)Nc2ccncc2Cl)cc1	-6%	-2	-1%	8%	-1%	5.2µM*	2%	7%	u
N#Cc1nc(N2CCCCC2)nc(N2CCCCC2)n1	-1%	x	-4%	x	x	2.1µM*	-13%	-23%	5.2µM*
COc1cc(OC)c(C2CC(=O)Nc3ccc4ccccc4c32)cc1OC (centres undefined)	-13%	x	10%	x	5%	13%	x	x	x
O=C(Nc1ccccc1)Nc1ccccc1	u	-1	1%	x	4%	-3%	x	x	x
COc1cc(OC)cc(C2=Nn3c(nnc3-c3ccccc3O)SC2)c1	x	x	1%	x	x	u	x	x	x
COc1ccc(OC)c(/C=C/c2cc3ccccc3c[n+]2C)c1	-30%	x	x	x	x	x	-27%	-18%	x
Cc1ccc(NS(=O)(=O)c2cc3c(cc2/C=C/c2ccccc2)NC(=O)CO3)cc1C	x	x	1%	x	x	4%	x	x	x
CCN(c1ccccc1)S(=O)(=O)c1cc(C(=O)Nc2ccc(Br)cc2)ccc1F	-75%	-4	u	-3%	5%	5.8µM*	-12%	-29%	12µM*
CCC(C)N1CCC2(CC1)N=c1c(c3c4c5c(C)c(O)c3c(O)c1=NC(=O)C(C)=CC=C[C@H](C)[C@H](O)[C@@H](C)[C@@H](O)[C@@H](C)[C@H](OC(C)=O)[C@H](C)[C@@H](OC)C=CO[C@@](C)(O5)C4=O)N2 (some centres undefined)	-32%	-1	u	0%	-1%	8.2µM*	-14%	u	u
COc1cccc(Nc2nc3ccc(C(=O)c4ccccc4)cc3n3c(C)nnc23)c1	x	x	1%	x	0%	u	x	x	x
CCN1CCOC(=O)C1CC(=O)Nc1ccc(Br)cc1 (centres undefined)	x	x	-1%	x	3%	-1%	x	x	x
Cc1ccc(C)c(N(C)C(=O)c2cc3c(s2)-c2ccccc2OC3)c1	-12%	x	10%	x	0%	u	x	x	x
CN(C)S(=O)(=O)c1cccc(NC(=O)c2cccc(S(=O)(=O)N3CCc4ccccc43)c2)c1	-38%	0	-12%	-8%	3%	4.6µM*	0%	-10%	16µM*
Cc1ccc2c(NC(=O)c3ccc(Br)o3)cccc2n1	4%	-1	-1%	3%	8%	-8%	x	x	x
CCc1cccc(-n2c(C)nc3c(cnn3-c3ccc(C)c(C)c3)c2=O)c1	4%	x	14%	x	1%	u	x	x	x
c1ccc(NC2=Nc3cccc4cccc2c34)cc1	-13%	0	-16%	13%	18%	22%	x	x	x
CN1/C(=C/c2cc[n+](C)c3ccccc23)C=Cc2ccccc21	-73%	-1	21µM*	-2%	0%	1.2µM*	u	u	6.5µM*
SMILES	BRCA1 expr up	IL2 activator	A549 tox-1	p53 reactivation	Nrf2 ARE act	Nrf2 block	FLuc counter 3	A549 tox-2	Nrf2 ARE inh
c1ccc(Nc2nc(NCc3ccco3)nc3nccnc23)cc1	-48%	x	9%	x	x	3%	x	x	x
CCOC(=O)[C@]12CCCC=C1N(Cc1ccco1)C(=O)[C@H](CC(=O)NCc1cccc(C(F)(F)F)c1)C2	0%	-1	x	x	3%	x	x	x	x
O=S(=O)(c1ccc2ccccc2c1)N1CCC(c2nc(-c3ccncc3)no2)CC1	-69%	-1	-26%	-7%	0%	4.1µM*	3%	-6%	u
Cc1noc(C)c1CSCC(=O)Nc1nc(-c2ccc(F)c(F)c2)cs1	-89%	-3	u	1%	-2%	9.2µM*	-13%	-18%	13µM*
CC(C)CCCCCCCCCCCCC(=O)NCC(=O)NC1C(O)C(O)C(Nc2ncnc3nc[nH]c23)OC1C(O)CO (centres undefined)	u	-7	0.73µM*	x	0%	0.058µM*	0%	u	0.013µM*
COc1ccc(-c2ccc(SCc3ccccn3)nn2)cc1OC	21%	0	4%	-1%	7%	2%	x	x	x
COc1ccc(Cl)cc1NC(=O)c1cc2c(=O)n3ccccc3nc2s1	x	x	-25%	x	10%	1.6µM*	-8%	u	23µM*
O=C(NCCCn1ccnc1)c1ccc(N2CCCCCC2)c([N+](=O)[O-])c1	-40%	-2	-18%	4%	3%	2.9µM*	-16%	-12%	4%
CCC(=O)N1N=C(c2ccc(C)o2)CC1c1ccc(N(C)C)cc1 (centres undefined)	63%	0	4%	8%	0%	0%	x	x	x
N#C/C(=C/c1ccc(OCc2ccc(C(=O)O)cc2)cc1)C(=O)Nc1ccccc1	-2%	0	-1%	-1%	0%	3%	x	x	x
c1ccc(CC2CCN(c3ncnc4sccc34)CC2)cc1	-3%	-3	-5%	-1%	0%	5.2µM*	-29%	-3%	3.7µM*
